High-throughput results: PubChem BioAssay, National Center for Advancing Translational Sciences (NCATS)
In the library only some 1.3% were active in any assay of this set; here they are far more common.
Vif-APOBEC3F blk: qHTS for Inhibitors of Vif-A3F Interactions: qHTS. Potency, µM (titrated, usually from 46.1 µM), for the others: at the top dose activity, negative = active. hit rate 0.2% among 390,000. HeLa A3F-eYFP + Vif (tagged APOBEC3F with the HIV-1 protein that degrades it), YFP fluorescence increase. AID 602313, 2012; further: potency means the concentration at half of the fitted maximal effect; % of control where 0% means no effect; nearly all actives have a fitted effect of over 65% in size
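HeLa cells stably expressing A3F-eYFP plus Vif, plated and incubated overnight at 37 deg C, then exposed to compounds overnight at 37 deg C. Blocked degradation read as raised yellow fluorescence (Ex 488/Em 500-530).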
Glioma ERSR ind: qHTS for Inducers of the Endoplasmic Reticulum Stress Response (ERSR) in Human Glioma: qHTS; U87-MG GRP78 promoter luciferase reporter, 16 h; Potency, µM, for the others: top-dose activation, usual class: activators; hit rate 0.02% among 420,000; further: potency means the concentration at half of the fitted maximal effect; series mostly up to about 76 µM; % of control where 0% means no effect; nearly all actives have a fitted effect of over 35% in size
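ERSR induction read as luciferase luminescence (Bright-Glo, 10 min at room temperature) in stably transfected human U87-MG glioma cells exposed to compounds for 16 h, using GRP78 as sensor.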
TRPML1 blocker: qHTS for Inhibitors of the Human Mucolipin Transient Receptor Potential 1 (TRPML1); TRPML1-inducible cells, Ca2+ dye fluorescence, FDSS; stronger effect = lower value; inhibition of EC80 agonist-evoked calcium signal; activity change, negative = inhibition, % (test concentration not listed); hit rate 0.02% among 390,000; in the data active means activity change below about -50%; inconclusive means between about -30% and that limit;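 further: stimulus is agonist 54-4 at its EC80 concentration; on the % scale 0 is the no-effect control and ±100 the full control effect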
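Tet-induced TRPML1-DL cells loaded with Ca8 no-wash calcium dye were read kinetically on FDSS. Compound addition was followed by EC80 agonist 54-4 (4 uM final); inhibition was read over 110 s.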
TRPML1 ag: qHTS for Agonists of the Human Mucolipin Transient Receptor Potential 1 (TRPML1). Mucolipin-1 (Homo sapiens), Q9GZU1. TRPML1-expressing cells, Ca2+ dye fluorescence, FDSS. activation, % (test concentration not listed). hit rate 0.12% among 410,000. AID 624414, 2012; in the data active means activation above about 50%; inconclusive means mostly about 30% to 49%; further: 0% is about no effect
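Tetracycline-induced TRPML1-DL cells are seeded and incubated overnight before loading with a no-wash Ca2+ dye and quencher. Agonist activity is taken from the 110 s fluorescence read following compound pin-transfer on an FDSS, before EC80 54-4 challenge.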
Vif-APOBEC3G blk: qHTS for Inhibitors of Vif-A3G Interactions: qHTS; HeLa A3G-eYFP + Vif (tagged APOBEC3G with the HIV-1 protein that degrades it), YFP fluorescence, overnight; Potency, µM (titrated, usually from 46.1 µM), inactives show top-dose activity, negative = active, usual class: inhibitors; hit rate 0.076% among 410,000; further: potency means the concentration at half of the fitted maximal effect; on the % scale 0 is the no-effect control and ±100 the full control effect; nearly all actives have a fitted effect of over 60% in size
Target sequence (Q9HC16 whole entry, looked up): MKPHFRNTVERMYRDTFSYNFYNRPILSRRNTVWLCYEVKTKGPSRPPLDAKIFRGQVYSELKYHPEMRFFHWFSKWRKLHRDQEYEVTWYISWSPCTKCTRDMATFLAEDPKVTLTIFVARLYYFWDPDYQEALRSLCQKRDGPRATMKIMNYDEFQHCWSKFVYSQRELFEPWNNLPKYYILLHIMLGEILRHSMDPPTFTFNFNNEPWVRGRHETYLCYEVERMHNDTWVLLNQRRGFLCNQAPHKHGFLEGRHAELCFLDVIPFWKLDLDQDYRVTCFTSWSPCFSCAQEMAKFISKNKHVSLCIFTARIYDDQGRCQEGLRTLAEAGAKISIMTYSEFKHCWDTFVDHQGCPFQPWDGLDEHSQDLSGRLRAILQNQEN
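Read-out is eYFP fluorescence (Ex 488/Em 500-530) from Vif-expressing HeLa A3G-eYFP cells; more signal means A3G escaped Vif-mediated degradation. Cells plated overnight, compound pinned in, incubated overnight at 37 deg C.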
12-LOX inh: Primary qHTS assay for inhibitors of human arachidonate 12S-lipoxygenase (ALOX12): Round 2; Polyunsaturated fatty acid lipoxygenase ALOX12 (Homo sapiens), P18054; Potency, µM (highest dose often 108 µM), inactives show at the top dose activity change, negative = inhibition, actives largely listed as inhibitors; purified 12hLO, xylenol orange hydroperoxide absorbance; hit rate 1.1% among 580,000; further: potency means the concentration at half of the fitted maximal effect; on the % scale 0 is the no-effect control and ±100 the full control effect
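Purified human 12hLO (150 nM final) in 25 mM Hepes, 0.01% Triton X-100, pH 7.0 was preincubated 15 min at room temperature with compound. Then 40 uM arachidonic acid was added, 30 min. Hydroperoxide was read by Fe-XO absorbance ratio 573/405 nm.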
Active calls of the source: *; ? = inconclusive; . = not tested or not shown; ! = repeats disagree; [ ] = another dose, or the depositor's remark. Unless noted, the call rests on the fitted dose curve; in most records, active means well fitted curve in the direction sought with a large enough effect; inconclusive means small, poorly fitted or top-dose-only effect, or another doubt; inactive means no such curve, though single readings can be large; an effect the other way counts as inactive or inconclusive.

SMILES | Vif-APOBEC3F blk | Glioma ERSR ind | TRPML1 blocker | TRPML1 ag | Vif-APOBEC3G blk | 12-LOX inh
Cc1cc2c(cc1C)N(C(=O)CSc1nncn1C)C(C)(C)c1ssc(=S)c1-2 | -7% | -5% | -5 | 1 | 0% | ?
COCCCn1cc(CN2CC(N3CCN(Cc4cccc(C)c4)CC3)CS2(=O)=O)nn1 (stereo not drawn) | . | . | . | -1 | . | 11µM*
C=CCOc1ccc(/C(O)=C2\C(=O)C(=O)N(CCOC)C2c2cccnc2)cc1 (stereo not drawn) | -4% | -1% | -5 | 1 | -2% | 40µM*
Cc1c(C(=O)N2CCCCCC2)c(S(=O)(=O)N2c3ccccc3CC2C)c(C)n1C (stereo not drawn) | . | . | . | . | . | -3%
CNc1ccnc(-c2ccccc2OC)n1 | . | 3% | . | . | . | 16µM*
O=C(NCC(c1ccco1)N1CCc2ccccc2C1)c1ccc(Cl)cc1 (stereo not drawn) | -9% | -3% | 5 | 2 | -4% | 14µM*
COc1cc(NC(=O)c2ccc3c(c2)NC(=O)CS3)c(OC)cc1Cl | . | . | . | . | . | -32%
CCOC(=O)C1CCN(CCC(=O)Nc2cc(C)ccc2OC)CC1 | . | . | . | . | . | 17%
O=C(CNS(=O)(=O)Cc1ccccc1)NNc1ccccc1 | . | -3% | . | -1 | -2% | 40µM*
Cc1ccc(C2C=C(c3ccccc3OC(F)F)Nc3ncnn32)cc1 (stereo not drawn) | 6% | -1% | -9 | 2 | -8% | ?
O=[N+]([O-])c1cc(C2Nc3cccc4cccc(c34)N2)ccc1Cl | -1% | -6% | 3 | 0 | -5% | 40µM*
Cc1cc(C)cc(N2CC(c3nc4ccccc4n3CCN3CCOCC3)CC2=O)c1 (stereo not drawn) | . | . | . | . | . | 10%
Cc1c(-c2cccc(Cl)c2)nc2ccccc2c1C(=O)NC1CCCc2ccccc21 (stereo not drawn) | . | . | . | . | . | -54%
Cc1ccc(O)c(N=CC2=C(O)c3ccccc3C2=O)c1 | -16% | 32µM* | 2 | 1 | -8% | 156%[57.4 µM]
COc1ccc(Br)cc1CN1CCN(Cc2c[nH]c3ccccc23)CC1 | 9% | -10% | -10 | 0 | -8% | ?
Cc1ccc(-c2n[nH]c(=S)n2C)cc1 | 1% | -3% | -3 | -1 | -6% | ?
On1onc2c3cc(-c4ccccc4)nc3ccc21 | ? | 1% | 59 | 0 | 3.5µM* | ?
CC(C)(C)C(=O)C[S+]1CCCC1 | . | . | . | . | . | 0%
CC(C)[C@H](NS(=O)(=O)c1ccccc1)C(=O)OCC(=O)N1N=C(c2ccc(Cl)cc2)CC1c1ccco1 (stereo partly drawn) | -14% | -10% | 29 | 1 | -1% | 40µM*
COc1cccc(CN(C)[C@H]2C[C@H]3c4[nH]c5ccccc5c4CCN3C[C@H]2[C@H](C)O)c1OC | . | . | . | . | . | 2%
CCCN1CCC2(Cc3ccccc3CN([S+](=O)([O-])c3ccccc3)C2)C1 (stereo not drawn) | . | . | . | . | . | 10%[6.33 µM]
N=C1/C(=C\c2coc3ccc(O)cc3c2=O)C(=O)N=C2SC=CN12 | -24% | 6% | -18 | ? | -12% | ?
N#CC1=C(S)N(c2ccc(F)cc2)C(c2ccco2)NC1=O (stereo not drawn) | 4% | -3% | 6 | 0 | -1% | 45µM*
CCOC(=O)c1ccccc1NC(=O)Nc1cn(CC(C)C)c(=O)c2ccccc12 | . | . | . | . | . | -7%
CCN1CCc2c(sc(NC(=O)CSc3ccccc3)c2-c2nc3ccccc3s2)C1 | ? | 0% | -14 | 70* | ? | ?
SMILES | Vif-APOBEC3F blk | Glioma ERSR ind | TRPML1 blocker | TRPML1 ag | Vif-APOBEC3G blk | 12-LOX inh
Cc1ccccc1C(=O)N=c1ccn(-c2nc3ccccc3nc2NS(=O)(=O)c2ccc(F)cc2)cc1 | ? | 1% | 24 | 15 | -17% | 0%
O=C(CSc1nc(-c2cccs2)nc2ccccc12)N1CCC1 | . | . | . | . | . | -13%
COC(=O)N1CCN(Cc2cc(=O)c3cc(F)ccc3[nH]2)CC1 | . | . | . | . | . | -54%
CN(C)c1cccc(C(=O)N2CCC3(CC2)NC(=O)N(c2cccc(F)c2)N3)c1 | . | . | . | . | . | 2.2µM*
O=c1c(-c2ccco2)[n+]([O-])c2ccccc2n1OCc1ccccc1 | -27% | -7% | 29 | 0 | -5% | 40µM*
O=C1OC(/C=C/c2ccc(Cl)cc2Cl)=NC/1=C\c1cccs1 | -15% | 1% | 9 | 2 | 0% | 35µM*
CCOC(=O)C1=C(C)NC(=O)CC1C(=O)Nc1cc(Cl)cc(Cl)c1 (stereo not drawn) | . | . | . | . | . | 16µM*
COC(=O)c1ccc(CSc2n[nH]c(=S)s2)o1 | 1% | 1% | -1 | -1 | -3% | 16µM*
Cc1ccc(-c2nc3cnccn3c2NCCC(=O)NCc2ccco2)cc1 | . | . | . | . | . | 50µM*
Cc1ccc(C(=O)CSc2nc(C)cc(=O)[nH]2)cc1 | -3% | 3% | -8 | 0 | -7% | ?
FC(F)(F)c1nc(=S)c2ccccc2[nH]1 | 1% | -1% | 3 | 0 | -4% | 28µM*
CC(=O)Nc1ccc(C(=O)c2ccccc2)cc1 | 2% | 0% | -6 | 0 | -12% | 1%
CCc1ccccc1NC(=O)CN(C)Cc1c(O)ccc2ccccc12 | -2% | 9% | 2 | 1 | -16% | ?
Cc1cc(NC(=O)Cc2ccc(Cl)cc2Cl)n(CCC#N)n1 | . | . | . | . | . | 18%
O=C(OCCc1ccccc1)c1cc(O)c(O)c(O)c1 | -2% | 4% | 0 | 1 | -1% | 2.8µM*
O=S(=O)(Nc1nc2ccccc2nc1Nc1ccccc1)c1ccc2c(c1)OCCO2 | . | . | . | . | . | -10%
CCCCN(CCCC)Cc1cc(=O)oc2cc(C)c(O)cc12 | . | . | . | . | . | 40µM*
Cc1nn(C)c(C)c1NC(=O)COc1ccc(Cl)cc1 | 8% | -3% | -7 | 0 | 1% | 33%
COc1cccc(OC)c1OCCCN1CCC(Cc2ccccc2)CC1 | 5% | -3% | 6 | 0 | 1% | 11µM*
S=c1[nH]nc(-c2ccc(Cl)cc2)n1-c1ccc(Cl)cc1 | 7% | -4% | -7 | 0 | 2% | 10µM*
CONC(=O)C(Sc1ccccc1)c1ccccc1 (stereo not drawn) | . | . | . | . | . | -18%
Cc1ccc(Cc2c(-c3ccc(Br)cc3)nc3cc(C)ccn23)cc1 | -3% | 7% | 21 | 0 | -2% | ?
O=C(N=c1ccn(-c2nc3ccccc3nc2NS(=O)(=O)c2ccccc2)cc1)c1cccs1 | 25µM* | 0% | 10 | 1 | ? | -17%
CCNc1ncc2nc(CCc3ccccc3)c(=O)n(C[C@H]3CCCO3)c2n1 | . | -3% | . | . | . | 7.1µM*
Cc1ccc(-c2cc(C(=O)O)c3cc(Cl)ccc3n2)o1 | . | . | . | . | . | 7.9µM*!
